In PubChem BioAssay (NCATS):
Inconclusive results are not listed. Where a call stands in place of a potency, no number is given. Calls of active or inactive are those of the source. Calls follow the shape of the dose curve; as a rule, active = well fitted inhibition curve with a large enough effect; inconclusive = small, poorly fitted or top-dose-only effect; inactive = flat fitted curve, though single readings scatter.

System: PAD
Test: qHTS profiling for inhibitors of Plasmodium falciparum proliferation (AID 504749); also: nearly all actives have a fitted effect of over 60% in size
Conditions: P. falciparum in erythrocytes, SYBR Green DNA, 72 h; series mostly up to 28.7 µM
Procedure, shortened: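 Readout was DNA-dye fluorescence from lysed cultures, ex 485/em 535 nm. Parasitized red cells had grown 72 h with compound; data scaled between 0.29 uM artemisinin and DMSO wells and corrected using vehicle-only plates.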
Potency is read from the fitted curve at half-maximal effect.

Row | Structure (SMILES) | Potency
1 | O=C(O)CCCCC(=O)O | inactive
2 | CCOC(=O)n1ccn(C)c1=S | inactive
3 | COc1cc(NS(C)(=O)=O)ccc1Nc1c2ccccc2nc2ccccc12 | 1.41 µM (active)
4 | C[C@]12CC[C@@H]3c4ccc(O)cc4CC[C@H]3[C@@H]1CC[C@@H]2O | inactive
5 | NCCC(O)(P(=O)(O)O)P(=O)(O)O | inactive
6 | CCN1CCC[C@H]1CNC(=O)c1c(OC)ccc(Br)c1OC | inactive
7 | CCN1CCN(c2cc3c(cc2F)c(=O)c(C(=O)O)cn3C2CC2)CC1 | inactive
8 | CN1C2CCC1CC(OC(=O)c1c[nH]c3ccccc13)C2 (stereo not given) | inactive
9 | Oc1c(Cl)cc(Cl)cc1Sc1cc(Cl)cc(Cl)c1O | inactive
10 | CC(=O)Oc1ccc(C(=C2CCCCC2)c2ccc(OC(C)=O)cc2)cc1 | inactive
11 | CC(=O)OCC(=O)NCCCOc1cccc(CN2CCCCC2)c1 | inactive
12 | CCN(CC)C(=O)N1CCN(C)CC1 | inactive
13 | Nc1ccc(/C=C/c2ccc(N)cc2S(=O)(=O)O)c(S(=O)(=O)O)c1 | inactive
14 | CCN1CCCC1=O | inactive
15 | CCN(CC)CCNC(=O)COc1ccc(Cl)cc1 | 11.2 µM (active)
16 | Cc1c(F)c(N2CCNC(C)C2)cc2c1c(=O)c(C(=O)O)cn2C1CC1 (stereo not given) | inactive
17 | CC(C)(Oc1ccc(Cl)cc1)C(=O)O | inactive
18 | CCCCC1=NC2(CCCC2)C(=O)N1Cc1ccc(-c2ccccc2-c2nn[nH]n2)cc1 | inactive

Row | Structure (SMILES) | Potency
19 | CCCCCCCCCCCCCCCCOP(=O)([O-])OCC[N+](C)(C)C | inactive
20 | C#C[C@]1(OC(C)=O)CC[C@H]2[C@@H]3CCC4=C[C@@H](OC(C)=O)CC[C@@H]4[C@H]3CC[C@@]21C | inactive
21 | CCCn1c(=O)[nH]c(=O)c2[nH]cnc21 | inactive
22 | CC(O)C(=O)O (stereo not given) | inactive
23 | O=C(OCCOCCO)c1ccccc1Nc1cccc(C(F)(F)F)c1 | inactive
24 | c1ccc(-c2ccc(C(c3ccccc3)n3ccnc3)cc2)cc1 (stereo not given) | 7.94 µM (active)
25 | Cc1cccn2c(=O)c(-c3nnn[nH]3)cnc12 | inactive
26 | NCCc1ccn[nH]1 | inactive
27 | O=C1OC(c2ccc(O)cc2)(c2ccc(O)cc2)c2ccccc21 | inactive
28 | CN1C(CCl)Nc2cc(Cl)c(S(N)(=O)=O)cc2S1(=O)=O (stereo not given) | inactive
29 | COc1cc(C(=S)N2CCOCC2)cc(OC)c1OC | inactive
30 | C[C@H]1[C@H](NC(=O)/C(=N/OC(C)(C)C(=O)O)c2csc(N)n2)C(=O)N1S(=O)(=O)O (stereo in doubt) | inactive
31 | NCCCC[C@H](N[C@@H](CCc1ccccc1)C(=O)O)C(=O)N1CCC[C@H]1C(=O)O | inactive
32 | CC(C)(CO)[C@@H](O)C(=O)NCCCO | inactive
33 | Cc1ccnc(NS(=O)(=O)c2ccc(N)cc2)n1 | inactive
34 | CNCCC(Oc1ccccc1C)c1ccccc1 (stereo not given) | inactive
35 | Nc1ccc(C(=O)O)cc1 | inactive
